# Assay outcomes as filed in PubChem.
# CYP2C19 activ: activators of human cytochrome P450 2C19. P33261. recombinant CYP2C19, luciferin-H EGE luminescence; active compounds read high; 0 = fully inhibited enzyme, 1 = untreated enzyme. activation factor at 5 µM. 96,000 tested, under 10 active;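 active means activation factor of at least 2 at 5 µM in the primary screen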;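 further: 0 = wells with 2.5 mM tranylcypromine and 1 = vehicle-only wells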
# Target sequence (P33261 whole entry, looked up): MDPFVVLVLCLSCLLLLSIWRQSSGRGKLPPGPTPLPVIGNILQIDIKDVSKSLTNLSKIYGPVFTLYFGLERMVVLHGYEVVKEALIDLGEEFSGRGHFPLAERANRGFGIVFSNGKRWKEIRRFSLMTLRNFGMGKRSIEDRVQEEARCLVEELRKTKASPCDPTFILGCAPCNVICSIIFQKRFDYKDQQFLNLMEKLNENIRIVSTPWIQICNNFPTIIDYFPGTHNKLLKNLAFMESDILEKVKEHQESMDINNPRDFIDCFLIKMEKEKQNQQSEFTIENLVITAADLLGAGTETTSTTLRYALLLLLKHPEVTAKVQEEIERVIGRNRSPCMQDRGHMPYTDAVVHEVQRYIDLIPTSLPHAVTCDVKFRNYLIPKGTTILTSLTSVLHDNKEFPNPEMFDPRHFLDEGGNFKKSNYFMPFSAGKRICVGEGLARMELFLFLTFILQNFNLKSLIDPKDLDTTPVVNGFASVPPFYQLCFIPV
# E-sel TNF inh: blocks E-selectin expression induced by TNF alpha; HUVEC TNFa-induced E-selectin immunofluorescence, high content; inhibition, % at 2 µM; actives 0.71% (n = 120,000);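 active means inhibition above the batch mean plus 3 SD, and confirmed as a hit on visual image review, cut at about 43% in these data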;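 further: 0% = TNF-stimulated DMSO wells and 100% = unstimulated control wells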
# F-actin modifier: alters cytoskeleton assembly in HUVEC cells; HUVEC TNFa F-actin phalloidin imaging, high content; inhibition, % at 2 µM; actives 0.18% (n = 91,000);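 active means inhibition above the batch mean plus 3 SD and confirmed as a hit by visual image inspection, cut at about 30% in these data, passing the limit was not always enough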
# CYP2C19 inhib: blocks human cytochrome P450 2C19. P33261. CYP2C19 Supersomes, luciferin-H EGE luminescence, 30 min. inhibition, % at 5 µM. actives 21% (n = 96,000). AID 778;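 active means CYP2C19 inhibition above a set limit at 5 µM in the primary screen, cut at about 50% in these data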;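 further: plate controls were negative control wells for no effect and 2.5 mM tranylcypromine positive control for full effect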
# CYP2C9 activ: CYP2C9 (human) activation; recombinant CYP2C9, luciferin-H conversion, luminescence; active compounds read high; factor 1 = untreated enzyme, 0 = blocked; activation factor at 5 µM; actives 1.4% (n = 96,000); AID 1024;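 active means activation factor of 2 or more for CYP2C9 at a 5 µM dose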;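 further: 0 = sulfaphenazole-blocked wells and 1 = vehicle-only wells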
# CYP2C9 inh: human CYP2C9 inhibition. P11712. CYP2C9 Supersomes, luciferin-H conversion, luminescence. inhibition, % at 5 µM. actives 20% (n = 96,000). AID 777;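 active means blocking of liver enzyme CYP2C9 beyond about 50% at 5 µM, limit read from the data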
# * = called active by the depositor; x = not tested or not shown. Sampled rows, rich in hits. Any-hit rate of the full collection: about 22%.
SMILES,CYP2C19 activ,E-sel TNF inh,F-actin modifier,CYP2C19 inhib,CYP2C9 activ,CYP2C9 inh
COc1ccc2cc(/C(C)=N/NC(=O)C3CC3)ccc2c1,x,-25.5,x,x,x,x
CCOC(=O)N1CCN(c2c(NCc3ccccc3OC)c(=O)c2=O)CC1,1.1,-2.4,-4.6,-14.6,1.1,-6.1
Cc1ccc(Cn2cc(/C=N/Nc3ccc([N+](=O)[O-])cn3)c3ccccc32)cc1,x,-0.3,x,x,x,x
CCOC(=O)N1CCN(C(=O)c2ccccc2CCc2ccccc2)CC1,0.2,-5.5,-12.4,77.2*,0.1,87.1*
O=[N+]([O-])c1cc(-n2cnnn2)ccc1N1CCC(Cc2ccccc2)CC1,0.6,-44.1,-11.8,42.5,0.4,62.3*
COc1cccc(-n2ccnc2SCC(=O)Nc2nccs2)c1,0.4,-20.1,x,59.2*,0.5,45.3
Cc1cc(Br)ccc1OCc1nc(-c2cccnc2)no1,0.6,-8.6,-13.9,40.4,1.1,-9.5
O=C(CCNC(=O)c1ccccc1Cl)Nc1ccc2c(c1)OCO2,0.4,-26.0,0.8,59.4*,0,95.6*
COc1ccccc1NC(=O)CCC(=O)O,0.9,-2.0,-7.5,13.5,0.4,55.6*
O=C(CCN1CCN(c2ccccc2F)CC1)Nc1ccccc1F,0.5,x,6.3,54.4*,0.3,65.7*
CCOC(=O)/C=c1\s/c(=C\c2ccc3c(c2)OCCO3)c(=O)n1CC(=O)NCC1CCCO1 (stereo not drawn),0.3,5.3,-9.4,73.4*,0.4,57.5*
Cc1ccc(OP(=O)(Nc2c(C)n(C)n(-c3ccccc3)c2=O)Oc2ccc(C)cc2)cc1,x,30.6,x,x,x,x
O=C(COC(=O)c1ccccc1Oc1ccccc1)NC1CCS(=O)(=O)C1 (stereo not drawn),0.7,-19.4,-11.7,33.3,1,4.7
Cc1ccc(C(=O)N2CCN(C(=O)c3ccc(C)c(C)c3)C(C)C2)cc1C (stereo not drawn),x,-21.2,23.4,x,x,x
Cc1c(N=NC2=C(O)CCCC2=O)c(=O)n(-c2ccccc2)n1C,x,-5.2,x,x,x,x
Cc1nc2c(-c3ccccc3)c(C)nn2c(C)c1CC(=O)O,1.2,5.7,18.2,-17.3,1.2,-20.2
O=C(NCC(F)(F)F)Nc1ncccn1,1,x,-13.4,-4.5,1,2.3
O=C1c2ccccc2NC(c2ccco2)N1O (stereo not drawn),1,-4.6,8.4,3.1,0.9,7.6
CCOC(=O)C1=C(CN2CCSCC2)NC(=O)NC1c1cc(C)ccc1C (stereo not drawn),0.6,5.3,21.6,37.8,0.4,55.5*
CS(=O)(=O)N(Cc1ccccc1)c1ccc(C(=O)NCCSc2ccccn2)cc1,x,-29.6,x,x,x,x
Cc1ccc(OC(=O)CCc2c(C)nc3ncnn3c2C)cc1,0.4,-4.3,9.2,56.0*,0.9,10.2
CCOC(=O)c1cnn(CCOC(=O)c2cccs2)c1NC(=O)c1cccs1,0.2,2.1,3.3,75.2*,0.1,85.7*
CC(=O)Nc1cccc(C(=O)/C=C/c2ccco2)c1,0.5,7.1,-2.3,47.0,2.3*,-126.2
CCCn1nc(NC(=O)c2cccs2)c2cc3cc(OC)ccc3nc21,0.8,15.3,-10.3,17.9,0.4,56.4*
Fc1ccc(Sc2cc(Cl)c(-c3ccccc3)nn2)cc1,0.5,x,7.3,45.4,0.4,56.6*
SMILES,CYP2C19 activ,E-sel TNF inh,F-actin modifier,CYP2C19 inhib,CYP2C9 activ,CYP2C9 inh
O=S(=O)(Cc1ccc(Cl)cc1)c1ccccc1-c1nnc(-c2ccccc2)o1,1.1,-14.8,-34.2,-12.4,1.1,-11.9
Cc1cccc(N2CCN(C(=O)c3ccncc3)CC2C)c1 (stereo not drawn),0,-10.8,31.9,100.0*,0.5,49.1
COc1ccc(-n2c(C)c(C(C)=O)c(C(C)=O)c2C)cc1OC,0.3,x,-13.3,67.6*,1,-0.5
OCCNc1nc2ccccc2n1-c1ccccc1,0.6,22.6,-7.2,39.2,0.8,15.1
Cn1c(=O)c2c(nc(N3CCN(Cc4ccccc4)CC3)n2CCCc2ccccc2)n(C)c1=O,0.3,-0.2,-44.1,68.1*,0.7,30.7
COc1cc(OC)c(NC(=O)CCNC(=O)Cn2cnc3ccccc3c2=O)cc1Cl,1.1,x,-12.7,-12.6,0.7,30.1
CCOC(=O)C1CCN(CC(=O)Nc2ccc(OC)c(Cl)c2)CC1,x,19.2,x,x,x,x
CCOc1ccc(OCc2ccc(C(=O)O)o2)cc1,0.3,18.4,2.2,69.9*,0.7,30.4
O=S(=O)(c1cnc(Cl)c(Cl)c1)N1CCCc2ccccc21,x,8.3,x,x,x,x
CCOCCCNCc1ccc(OC)c(OC)c1,0.9,12.5,2.0,8.5,0.4,60.8*
CCOc1ccc(OCC)c(NC(=O)CSc2nc3c(c(=O)n(C)c(=O)n3C)n2C(C)C)c1,0.9,4.2,-16.6,8.1,0.7,31.3
CCC(C)NC(=O)CS(=O)Cc1nc(-c2cccc(OC)c2)oc1C (stereo not drawn),0.9,5.8,-1.4,14.2,0.8,16.9
CCOC(=O)c1ccc(S(=O)(=O)N2CCN(C(C)=O)CC2)cc1,x,33.3,x,x,x,x
O=C(CCCC(=O)OCC(=O)NC1CCCC1)Nc1ccccn1,1.1,5.9,-6.2,-5.0,1,-4.5
COC(=O)c1c(-c2ccc3ccccc3c2)csc1NC(=O)Cc1ccc(OC)c(OC)c1,0.5,12.8,-26.4,48.1,0.2,79.7*
Cc1cc(Cl)ccc1OCCCC(=O)N1CCN(C)CC1,0.5,6.7,-2.3,50.9*,2.1*,-114.4
CC1CCCC(C)N1C(=O)c1cc(F)c(F)cc1Cl (stereo not drawn),0.4,-3.2,14.3,59.2*,0.9,8.5
O=C(CS(=O)(=O)c1cccc(Cl)c1)Nc1ccccc1Cl,0.2,14.3,-6.4,77.6*,1.7,-71.0
O=C(CCc1ccc(S(=O)(=O)NCCc2ccccc2)cc1)Nc1ccc2c(c1)OCCO2,x,44.9,x,x,x,x
CCN(CC)C(=O)CSc1nc2ccccc2c(=O)n1CC,0.8,-5.8,-4.2,15.3,0.7,30.8
COc1ccc(S(=O)(=O)NCc2ccccc2Cl)cc1OC,0,-4.4,-20.4,95.1*,2.3*,-130.7
COc1ccc(C2Oc3ccccc3C3=C2C(c2cccs2)n2ncnc2N3)cc1 (stereo not drawn),0.8,17.5,12.4,22.0,0.3,67.4*
Cc1ccc2c(CC(=O)NCc3ccco3)coc2c1C,0,-15.3,-2.9,98.9*,1.5,-53.8
Cn1c(Cc2cccs2)nnc1SCC(=O)N1CCc2ccccc21,0.9,9.7,18.8,9.0,1,2.5
COC(=O)c1cc(Br)c(=O)n(Cc2ccncc2)c1,1,64.0*,14.5,2.6,0.9,10.4
O=C(CSc1nc2cc(Cl)ccc2o1)c1cccs1,0.4,x,x,57.6*,0.4,60.2*
COc1ccc(N2CCC(CNC(=O)Nc3ccc(Cl)cc3)C2)cc1 (stereo not drawn),x,1.5,x,x,x,x
O=C1CSC(c2ccccn2)N1Cc1cn2ccccc2n1 (stereo not drawn),0.8,0.1,9.2,20.1,1.1,-11.3
O=C(Nc1ccccc1[N+](=O)[O-])c1cncc(Br)c1,x,-3.8,x,x,x,x
